Source: PubChem BioAssay (NCATS)
Results filed as inconclusive are left out. Calls of active or inactive are those of the source. Calls follow the shape of the dose curve; as a rule, active = well fitted curve in the direction sought with a large enough effect; inconclusive = small, poorly fitted or top-dose-only effect, or another doubt; inactive = no such curve, though single readings can be large; an effect the other way counts as inactive or inconclusive.

Legend:
[1] = target: ATP-dependent 6-phosphofructokinase (Trypanosoma brucei brucei) (UniProt O15648); test: qHTS Assay to Find Inhibitors of T. brucei phosphofructokinase: hit validation (AID 492961);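 also: luminescence reports ADP formed as PFK phosphorylates fructose-6-phosphate with ATP; % is scaled to controls: 0 for no effect and ±100 for the full control effect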
Summary of the method: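 Compounds titrated; %activity normalized to 0x and 1x enzyme controls, curve-fitted. Readout: ADP-Glo luminescence after 45 min room-temperature reaction of 1.25 nM PFK, 0.1 mM ATP, 0.5 mM F6P, pH 8.0.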

[2] = target: Ubiquitin carboxyl-terminal hydrolase 1 (Homo sapiens) (UniProt O94782); test: Inhibitors of USP1/UAF1: Pilot qHTS (AID 504865); also: potency is read from the fitted curve at half-maximal effect; nearly all actives have a fitted effect of over 35% in size
Summary of the method: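 Deubiquitinase activity followed as kinetic rhodamine fluorescence release from 150 nM Ub-Rho. 1 nM USP1/UAF1 with compound, after 15 min room-temperature preincubation, in HEPES pH 7.8 buffer containing TCEP, EDTA, BSA and Tween-20.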

[3] = target: Luciferin 4-monooxygenase (Photinus pyralis) (UniProt P08659); test: Biochemical firefly luciferase enzyme assay for NPC (AID 624030); also: potency is read from the fitted curve at half-maximal effect; nearly all actives have a fitted effect of over 70% in size
Summary of the method: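 Purified P. pyralis luciferase at 10 nM in 50 mM Tris Acetate (final), luminescence read within 5 minutes of enzyme addition to compounds. Activity normalised to PTC124 versus DMSO; concentration-response curves classed by r2, magnitude and activity.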

[4] = S16 Schwann cell viability assay (CellTiter-Glo assay) (AID 624031);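 also: native untransfected S16 rat Schwann cells; cellular ATP luminescence as a viability measure; plate controls were DMSO-treated cells for no effect and cell-free wells for full effect; nearly all actives have a fitted effect of over 70% in size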
Summary of the method: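 Following overnight culture in 10% FBS DMEM, parental S16 rat Schwann cells are dosed for 24 h at 37 °C. Viability is read as CellTiter-Glo luminescence and expressed as % activity relative to DMSO (0%) and no-cell wells.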

[5] = S16 Schwann cell PMP22 intronic element firefly luciferase assay (AID 624032);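 also: plate controls were DMSO for no effect and PTC124 positive control mean for full effect; nearly all actives have a fitted effect of over 30% in size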
Summary of the method: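 Rat S16 Schwann cells stably carrying firefly luciferase driven by a PMP22 intronic element, in 10% FBS, treated 24 h at 37 C. ONE-Glo luminescence normalized to PTC124 control and DMSO (0%); curves classed by r2, magnitude and activity.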

Furin (Homo sapiens) = Furin (Homo sapiens) (UniProt P09958); test: Furin counterscreen qHTS for Zika virus inhibitors (AID 1347149); also: potency is read from the fitted curve at half-maximal effect; nearly all actives have a fitted effect of over 70% in size
Summary of the method: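 Counterscreen measures cleavage of 2 microM BOC-RVRR-AMC, below its ~15 microM Km, by 5 nM full-length human furin at pH 7.0 after a 15-min compound preincubation. Inhibition derives from the 15-min fluorescence increase at 37C.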

[6] = Confirmatory screen GU Rhodamine qHTS for Zika virus inhibitors qHTS (AID 1347157); also: potency is read from the fitted curve at half-maximal effect; nearly all actives have a fitted effect of over 70% in size
Summary of the method: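 Noncovalent NS2B hydrophilic domain/NS3 protease complex (25 nM final) in 10 mM Tris-HCl pH 8.0, 0.01% Tween 20, preincubated 15 min with compounds (up to 114 microM), then 1.5 microM Rhodamine110 substrate. Fluorescence change over 15 min fitted to 4-parameter Hill.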

[7] = qHTS profiling for inhibitors of Plasmodium falciparum proliferation (AID 504749);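 also: 0% = DMSO vehicle and full inhibition = artemisinin control; nearly all actives have a fitted effect of over 60% in size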; conditions: P. falciparum in erythrocytes, SYBR Green DNA, 72 h, at 28.7 µM (top of the series)
Summary of the method: (§1)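 SYBR Green fluorescence (ex 485 nm, em 535 nm) reports parasite DNA after 72 h compound exposure of infected red cells at 0.3% parasitemia, 2.5% hematocrit; signal normalized to 0.29 uM artemisinin and vehicle wells.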

3D7 = test: as above; conditions: P. falciparum in erythrocytes, SYBR Green DNA, 72 h; series mostly up to 28.7 µM
Summary of the method: as §1

AA1029 = test: as above; conditions: P. falciparum in erythrocytes, SYBR Green DNA, 72 h; series mostly up to 28.7 µM
Summary of the method: as §1

AS120 = test: as above; conditions: P. falciparum in erythrocytes, SYBR Green DNA, 72 h; series mostly up to 28.7 µM
Summary of the method: as §1

ATS189 = test: as above; conditions: P. falciparum in erythrocytes, SYBR Green DNA, 72 h; series mostly up to 28.7 µM
Summary of the method: as §1

ATS95 = test: as above; conditions: P. falciparum in erythrocytes, SYBR Green DNA, 72 h; series mostly up to 28.7 µM
Summary of the method: as §1

C2A = test: as above; conditions: P. falciparum in erythrocytes, SYBR Green DNA, 72 h; series mostly up to 28.7 µM
Summary of the method: as §1

CP185 = test: as above; conditions: P. falciparum in erythrocytes, SYBR Green DNA, 72 h; series mostly up to 28.7 µM
Summary of the method: as §1

CP191 = test: as above; conditions: P. falciparum in erythrocytes, SYBR Green DNA, 72 h; series mostly up to 28.7 µM
Summary of the method: as §1

CP192 = test: as above; conditions: P. falciparum in erythrocytes, SYBR Green DNA, 72 h; series mostly up to 28.7 µM
Summary of the method: as §1

CP194 = test: as above; conditions: P. falciparum in erythrocytes, SYBR Green DNA, 72 h; series mostly up to 28.7 µM
Summary of the method: as §1

CP201 = test: as above; conditions: P. falciparum in erythrocytes, SYBR Green DNA, 72 h; series mostly up to 28.7 µM
Summary of the method: as §1

CP211 = test: as above; conditions: P. falciparum in erythrocytes, SYBR Green DNA, 72 h; series mostly up to 28.7 µM
Summary of the method: as §1

CP217 = test: as above; conditions: P. falciparum in erythrocytes, SYBR Green DNA, 72 h; series mostly up to 28.7 µM
Summary of the method: as §1

CP237 = test: as above; conditions: P. falciparum in erythrocytes, SYBR Green DNA, 72 h; series mostly up to 28.7 µM
Summary of the method: as §1

CP238 = test: as above; conditions: P. falciparum in erythrocytes, SYBR Green DNA, 72 h; series mostly up to 28.7 µM
Summary of the method: as §1

CP250 = test: as above; conditions: P. falciparum in erythrocytes, SYBR Green DNA, 72 h; series mostly up to 28.7 µM
Summary of the method: as §1

CP252 = test: as above; conditions: P. falciparum in erythrocytes, SYBR Green DNA, 72 h; series mostly up to 28.7 µM
Summary of the method: as §1

CP256 = test: as above; conditions: P. falciparum in erythrocytes, SYBR Green DNA, 72 h; series mostly up to 28.7 µM
Summary of the method: as §1

CP260 = test: as above; conditions: P. falciparum in erythrocytes, SYBR Green DNA, 72 h; series mostly up to 28.7 µM
Summary of the method: as §1

CP262 = test: as above; conditions: P. falciparum in erythrocytes, SYBR Green DNA, 72 h; series mostly up to 28.7 µM
Summary of the method: as §1

CP265 = test: as above; conditions: P. falciparum in erythrocytes, SYBR Green DNA, 72 h; series mostly up to 28.7 µM
Summary of the method: as §1

CP266 = test: as above; conditions: P. falciparum in erythrocytes, SYBR Green DNA, 72 h; series mostly up to 28.7 µM
Summary of the method: as §1

CP268 = test: as above; conditions: P. falciparum in erythrocytes, SYBR Green DNA, 72 h; series mostly up to 28.7 µM
Summary of the method: as §1

CP269 = test: as above; conditions: P. falciparum in erythrocytes, SYBR Green DNA, 72 h; series mostly up to 28.7 µM
Summary of the method: as §1

CP286 = test: as above; conditions: P. falciparum in erythrocytes, SYBR Green DNA, 72 h; series mostly up to 28.7 µM
Summary of the method: as §1

CP291 = test: as above; conditions: P. falciparum in erythrocytes, SYBR Green DNA, 72 h; series mostly up to 28.7 µM
Summary of the method: as §1

CP297 = test: as above; conditions: P. falciparum in erythrocytes, SYBR Green DNA, 72 h; series mostly up to 28.7 µM
Summary of the method: as §1

CP305 = test: as above; conditions: P. falciparum in erythrocytes, SYBR Green DNA, 72 h; series mostly up to 28.7 µM
Summary of the method: as §1

CP315 = test: as above; conditions: P. falciparum in erythrocytes, SYBR Green DNA, 72 h; series mostly up to 28.7 µM
Summary of the method: as §1

CP325 = test: as above; conditions: P. falciparum in erythrocytes, SYBR Green DNA, 72 h; series mostly up to 28.7 µM
Summary of the method: as §1

CP329 = test: as above; conditions: P. falciparum in erythrocytes, SYBR Green DNA, 72 h; series mostly up to 28.7 µM
Summary of the method: as §1

CP335 = test: as above; conditions: P. falciparum in erythrocytes, SYBR Green DNA, 72 h; series mostly up to 28.7 µM
Summary of the method: as §1

DFO2036 = test: as above; conditions: P. falciparum in erythrocytes, SYBR Green DNA, 72 h; series mostly up to 28.7 µM
Summary of the method: as §1

DIV14 = test: as above; conditions: P. falciparum in erythrocytes, SYBR Green DNA, 72 h; series mostly up to 28.7 µM
Summary of the method: as §1

DIV17 = test: as above; conditions: P. falciparum in erythrocytes, SYBR Green DNA, 72 h; series mostly up to 28.7 µM
Summary of the method: as §1

DIV30 = test: as above; conditions: P. falciparum in erythrocytes, SYBR Green DNA, 72 h; series mostly up to 28.7 µM
Summary of the method: as §1

ECU = test: as above; conditions: P. falciparum in erythrocytes, SYBR Green DNA, 72 h; series mostly up to 28.7 µM
Summary of the method: as §1

FAB9 = test: as above; conditions: P. falciparum in erythrocytes, SYBR Green DNA, 72 h; series mostly up to 28.7 µM
Summary of the method: as §1

GB4 = test: as above; conditions: P. falciparum in erythrocytes, SYBR Green DNA, 72 h; series mostly up to 28.7 µM
Summary of the method: as §1

JCK = test: as above; conditions: P. falciparum in erythrocytes, SYBR Green DNA, 72 h; series mostly up to 28.7 µM
Summary of the method: as §1

N140 = test: as above; conditions: P. falciparum in erythrocytes, SYBR Green DNA, 72 h; series mostly up to 28.7 µM
Summary of the method: as §1

P93_24 = test: as above; conditions: P. falciparum in erythrocytes, SYBR Green DNA, 72 h; series mostly up to 28.7 µM
Summary of the method: as §1

P94_40 = test: as above; conditions: P. falciparum in erythrocytes, SYBR Green DNA, 72 h; series mostly up to 28.7 µM
Summary of the method: as §1

PAD = test: as above; conditions: P. falciparum in erythrocytes, SYBR Green DNA, 72 h; series mostly up to 28.7 µM
Summary of the method: as §1

PC15 = test: as above; conditions: P. falciparum in erythrocytes, SYBR Green DNA, 72 h; series mostly up to 28.7 µM
Summary of the method: as §1

PC26 = test: as above; conditions: P. falciparum in erythrocytes, SYBR Green DNA, 72 h; series mostly up to 28.7 µM
Summary of the method: as §1

PC49 = test: as above; conditions: P. falciparum in erythrocytes, SYBR Green DNA, 72 h; series mostly up to 28.7 µM
Summary of the method: as §1

SC27B = test: as above; conditions: P. falciparum in erythrocytes, SYBR Green DNA, 72 h; series mostly up to 28.7 µM
Summary of the method: as §1

TAB109 = test: as above; conditions: P. falciparum in erythrocytes, SYBR Green DNA, 72 h; series mostly up to 28.7 µM
Summary of the method: as §1

TAB113 = test: as above; conditions: P. falciparum in erythrocytes, SYBR Green DNA, 72 h; series mostly up to 28.7 µM
Summary of the method: as §1

TAB165 = test: as above; conditions: P. falciparum in erythrocytes, SYBR Green DNA, 72 h; series mostly up to 28.7 µM
Summary of the method: as §1

W2 = test: as above; conditions: P. falciparum in erythrocytes, SYBR Green DNA, 72 h; series mostly up to 28.7 µM
Summary of the method: as §1

Sequence of ATP-dependent 6-phosphofructokinase (Trypanosoma brucei brucei) (O15648 whole entry, looked up): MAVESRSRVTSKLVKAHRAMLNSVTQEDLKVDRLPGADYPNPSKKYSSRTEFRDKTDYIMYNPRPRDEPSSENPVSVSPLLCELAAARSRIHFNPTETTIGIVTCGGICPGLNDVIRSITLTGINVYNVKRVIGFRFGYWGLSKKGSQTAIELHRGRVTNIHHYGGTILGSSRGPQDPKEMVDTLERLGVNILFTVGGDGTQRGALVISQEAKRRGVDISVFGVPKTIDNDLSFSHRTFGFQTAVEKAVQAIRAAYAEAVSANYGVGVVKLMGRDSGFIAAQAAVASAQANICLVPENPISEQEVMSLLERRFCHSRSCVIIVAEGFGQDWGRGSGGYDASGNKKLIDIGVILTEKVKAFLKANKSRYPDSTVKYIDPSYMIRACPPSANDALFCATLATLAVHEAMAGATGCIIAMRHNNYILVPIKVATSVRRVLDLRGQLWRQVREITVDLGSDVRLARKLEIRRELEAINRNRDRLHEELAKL
Sequence of Luciferin 4-monooxygenase (Photinus pyralis) (P08659 whole entry, looked up): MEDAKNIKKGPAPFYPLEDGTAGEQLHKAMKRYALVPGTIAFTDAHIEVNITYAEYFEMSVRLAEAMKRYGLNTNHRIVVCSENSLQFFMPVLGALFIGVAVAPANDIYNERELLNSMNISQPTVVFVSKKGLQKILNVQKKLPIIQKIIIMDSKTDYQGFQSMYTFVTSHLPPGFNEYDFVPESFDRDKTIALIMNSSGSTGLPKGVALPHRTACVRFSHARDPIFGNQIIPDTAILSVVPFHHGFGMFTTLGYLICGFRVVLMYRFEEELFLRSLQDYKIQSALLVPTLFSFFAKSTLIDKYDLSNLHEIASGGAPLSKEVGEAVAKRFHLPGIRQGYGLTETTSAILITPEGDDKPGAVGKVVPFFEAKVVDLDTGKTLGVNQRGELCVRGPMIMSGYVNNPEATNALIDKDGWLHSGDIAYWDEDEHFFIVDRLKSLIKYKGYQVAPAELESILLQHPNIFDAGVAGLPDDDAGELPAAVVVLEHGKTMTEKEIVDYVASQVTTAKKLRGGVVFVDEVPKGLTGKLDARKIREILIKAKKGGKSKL
Sequence of Ubiquitin carboxyl-terminal hydrolase 1 (Homo sapiens) (O94782 whole entry, looked up): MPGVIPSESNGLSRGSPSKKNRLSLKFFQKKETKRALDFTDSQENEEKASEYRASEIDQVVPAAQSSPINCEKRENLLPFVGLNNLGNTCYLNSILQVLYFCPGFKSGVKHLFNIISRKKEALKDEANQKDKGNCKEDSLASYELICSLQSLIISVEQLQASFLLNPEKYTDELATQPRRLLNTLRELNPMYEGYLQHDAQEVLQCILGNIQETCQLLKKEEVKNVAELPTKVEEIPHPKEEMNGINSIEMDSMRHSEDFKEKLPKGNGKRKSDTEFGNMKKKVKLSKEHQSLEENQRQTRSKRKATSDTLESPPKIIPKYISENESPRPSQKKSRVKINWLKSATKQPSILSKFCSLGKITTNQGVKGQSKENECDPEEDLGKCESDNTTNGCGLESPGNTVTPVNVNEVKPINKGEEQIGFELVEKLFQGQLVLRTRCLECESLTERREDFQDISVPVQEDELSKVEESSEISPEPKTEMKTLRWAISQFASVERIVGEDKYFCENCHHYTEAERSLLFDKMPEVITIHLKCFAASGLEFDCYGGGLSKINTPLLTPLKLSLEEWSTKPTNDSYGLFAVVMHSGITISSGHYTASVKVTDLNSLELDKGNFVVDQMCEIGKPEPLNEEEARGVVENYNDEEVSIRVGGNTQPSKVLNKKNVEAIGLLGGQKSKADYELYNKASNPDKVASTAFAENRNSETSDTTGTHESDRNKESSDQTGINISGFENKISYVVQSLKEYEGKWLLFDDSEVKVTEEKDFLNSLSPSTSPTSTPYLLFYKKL
Sequence of Furin (Homo sapiens) (P09958 whole entry, looked up): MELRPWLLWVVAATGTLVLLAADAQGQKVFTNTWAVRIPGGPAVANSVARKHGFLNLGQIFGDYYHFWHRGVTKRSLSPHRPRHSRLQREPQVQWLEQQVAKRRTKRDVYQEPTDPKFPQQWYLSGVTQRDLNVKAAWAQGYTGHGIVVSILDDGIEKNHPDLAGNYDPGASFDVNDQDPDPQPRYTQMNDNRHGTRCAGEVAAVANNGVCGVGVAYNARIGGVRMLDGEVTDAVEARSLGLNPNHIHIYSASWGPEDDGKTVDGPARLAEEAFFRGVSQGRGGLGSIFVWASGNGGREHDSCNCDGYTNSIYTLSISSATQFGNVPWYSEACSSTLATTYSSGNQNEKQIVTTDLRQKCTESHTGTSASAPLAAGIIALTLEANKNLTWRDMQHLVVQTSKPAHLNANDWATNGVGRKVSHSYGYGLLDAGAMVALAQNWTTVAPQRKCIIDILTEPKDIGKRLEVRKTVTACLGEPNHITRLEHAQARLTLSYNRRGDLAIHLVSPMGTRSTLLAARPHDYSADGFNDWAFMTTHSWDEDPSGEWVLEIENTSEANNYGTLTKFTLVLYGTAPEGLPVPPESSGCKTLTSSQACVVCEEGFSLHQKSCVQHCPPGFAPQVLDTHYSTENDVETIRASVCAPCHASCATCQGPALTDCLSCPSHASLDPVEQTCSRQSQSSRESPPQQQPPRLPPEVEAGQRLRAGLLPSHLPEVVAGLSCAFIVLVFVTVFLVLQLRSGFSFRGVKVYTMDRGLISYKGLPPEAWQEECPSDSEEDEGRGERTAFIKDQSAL

CC(C)(O)c1ccccc1CC[C@H](SCC1(CC(=O)O)CC1)c1cccc(/C=C/c2ccc3ccc(Cl)cc3n2)c1
inactive: outcome [1] | outcome [4] | Potency [5] | activity, negative = inhibition ([7]; parasite line A) -2.01% | activity, negative = inhibition ([7]; parasite line B) -18.3% | Potency (3D7) | Potency (AA1029) | Potency (AS120) | Potency (ATS189) | Potency (ATS95) | Potency (C2A) | Potency (CP185) | Potency (CP191) | Potency (CP192) | Potency (CP194) | Potency (CP201) | Potency (CP211) | Potency (CP217) | Potency (CP237) | Potency (CP238) | Potency (CP250) | Potency (CP252) | Potency (CP256) | Potency (CP260) | Potency (CP262) | Potency (CP265) | Potency (CP266) | Potency (CP268) | Potency (CP269) | Potency (CP286) | Potency (CP291) | Potency (CP297) | Potency (CP305) | Potency (CP315) | Potency (CP325) | Potency (CP329) | Potency (CP335) | Potency (DFO2036) | Potency (DIV14) | Potency (DIV17) | Potency (DIV30) | Potency (ECU) | Potency (FAB9) | Potency (GB4) | Potency (JCK) | Potency (N140) | Potency (P93_24) | Potency (P94_40) | Potency (PAD) | Potency (PC15) | Potency (PC26) | Potency (PC49) | Potency (SC27B) | Potency (TAB109) | Potency (TAB113) | Potency (TAB165) | Potency (W2)
active: Potency [2] 39.8 µM | Potency [3] 11.4 µM | Potency (Furin (Homo sapiens)) 52.7 µM | Potency [6] 11.2 µM
